Compound activity: PubChem, National Center for Advancing Translational Sciences (NCATS)
Compounds with a hit are over-represented: about 5.2% of the library has one in this group of screens.
Tau fluor counter – Counterscreen qHTS for Inhibitors of Tau Fibril Formation, Fluorescence Polarization | tau K18 P301L Alexa594 fluorescence, heparin fibrillization | Potency, µM (top dose mostly 57.7 µM), inactives show top-dose activity change, negative = decrease | 280,000 compounds, 0.93% hits | AID 1463, 2008; note: potency is the fitted concentration of half-maximal effect; nearly all actives have a fitted effect of over 55% in size
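Human tau K18 P301L (15 uM unlabeled, 0.24 uM Alexa 594-labeled) in 100 mM sodium acetate pH 7 with 20 uM heparin, 6 hr at 37 C. ThT 30 uM added, 1 hr ambient; Alexa 594 FP and total fluorescence read at 555/632 nm.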
Tau ThT inhib – qHTS for Inhibitors of Tau Fibril Formation, Thioflavin T Binding. recombinant tau K18 P301L (four-repeat tau fragment), heparin-induced fibrillization, ThT fluorescence. Potency, µM (doses to about 57.4 µM), inactives show at the highest dose activity, negative = inhibition, usual class: inhibitors. 270,000 compounds, 2.1% hits. AID 1460, 2008; note: potency is the fitted concentration of half-maximal effect; nearly all actives have a fitted effect of over 55% in size
Target sequence (P10636 561-689 P618L limits assumed): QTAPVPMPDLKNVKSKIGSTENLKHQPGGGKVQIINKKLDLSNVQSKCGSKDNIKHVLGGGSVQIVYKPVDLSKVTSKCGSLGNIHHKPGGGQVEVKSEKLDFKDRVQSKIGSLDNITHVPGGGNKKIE
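Heparin-induced fibrillization of the P301L-mutant K18 repeat-domain fragment of human tau was followed by ThT binding in quantitative high-throughput format.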
Coupling enz – qHTS Assay for Inhibitors of Fructose-1,6-bisphosphate Aldolase from Giardia Lamblia: Coupling assay counterscreen; 290,000 compounds, 0.67% hits; activity change, negative = inhibition, % at 58.2 µM, hits read low; coupling enzyme system counterscreen, AmpLite Red fluorescence; AID 2472, 2010; in the data active = activity change below about -30%
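Compounds tested against the coupling enzymes alone at 57.5 uM final; readout was AmpLite Red fluorescence (525/598 nm) after 20 min at RT.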
Tau fibril FP – qHTS for Inhibitors of Tau Fibril Formation, Fluorescence Polarization; Microtubule-associated protein tau (Homo sapiens), P10636; K18 P301L tau heparin fibrillization, Alexa594 FP, 6 h; Potency, µM (titrated, usually from 57.7 µM), for inactives: top-dose activity, negative = inhibition, most hits filed as inhibitors; 280,000 compounds, 0.39% hits; AID 1468, 2008; note: potency is the fitted concentration of half-maximal effect; nearly all actives have a fitted effect of over 55% in size
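Read-out: fluorescence polarization of Alexa 594-labeled tau (0.24 uM), 555 nm excitation, 632 nm emission. Mixtures held 15 uM unlabeled K18 P301L, compound and 20 uM heparin, pH 7 acetate buffer, incubated 6 hr at 37 C.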
Sfp inh – qHTS Assay for Inhibitors of Bacillus subtilis Sfp phosphopantetheinyl transferase (PPTase) | Potency, µM, inactives show largest response in the series, negative = inhibition, most hits filed as inhibitors | AID 1490, 2009 | Biochemical Sfp PPTase activity, qHTS | 310,000 compounds, 3.5% hits | 4'-phosphopantetheinyl transferase ffp (Bacillus subtilis), Q9F4F7;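 note: the enzyme is Sfp with the accession as filed and its product quenches rhodamine fluorescence; potency is the fitted concentration of half-maximal effect; 0% = enzyme reaction without inhibitor and -100% = no enzyme wells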
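Fluorescence-quenching assay with 15 nM Sfp, 5 uM rhodamine-CoA and 12.5 uM BHQ-2-labelled ybbR peptide in pH 7.6 Hepes/MgCl2 buffer. Enzyme was pre-incubated with compound for 15 min at room temperature. Rate was taken from the 30-min fluorescence change (525/598 nm).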
Starred values were filed as active, the others as inactive; ? = inconclusive; · = no result shown; [ ] = another dose, or the depositor's remark. Unless noted, calls come from the whole dose curve; as a rule, active = well fitted curve in the direction sought with a large enough effect; inconclusive = small, poorly fitted or top-dose-only effect, or another doubt; inactive = no such curve, though single readings can be large; an effect the other way counts as inactive or inconclusive. Unless noted, % is set by controls: 0 for no effect and ±100 for the full control effect.

SMILES	Tau fluor counter	Tau ThT inhib	Coupling enz	Tau fibril FP	Sfp inh
CC(=O)c1cccc(NS(=O)(=O)c2ccc3[nH]c4c(c3c2)CCCCC4)c1	14.1µM*[quencher]	-1.8%	·	2.0%	·
O=[N+]([O-])c1ccccc1/C=N/N1CCN(c2ccc(Cl)cc2)CC1	?	11.2µM*	-1.8	4.9%	4.9%
c1ccc(N/N=C(\Cc2nc3ccccc3[nH]2)c2ccccc2)cc1	15.8µM*[quencher]	?	0.5	1.1%	8.8%
Cn1c(=O)cc(SCC(=O)Nc2cccc(C#N)c2)c2ccc(Cl)cc21	-15.7%	12.9%	·	?	·
O=[N+]([O-])c1ccc(/C=C/C2=NN(c3ccccc3)C(c3ccco3)C2)cc1 (centres undefined)	?	3.55µM*	-25.8	-8.7%	39.8µM*
O=C(NCc1ccco1)C1CC(c2c(Cl)cccc2Cl)=NO1 (centres undefined)	-8.7%	?	0.2	-3.4%	79.4µM*
CCCC(C)NC(=O)c1cc(C(=O)OC)cc([N+](=O)[O-])c1 (centres undefined)	6.7%	10.7%	0.3	-3.1%	-1.5%
CC(=O)Oc1oc(-c2ccccc2)nc1C=Nc1ccc(N(C)C)cc1	?	14.1µM*	0.7	-13.3%	5.6%
O=C(Nc1ccc(Nc2ccccc2)cc1)Nc1ccccc1Cl	3.98µM*[quencher]	3.98µM*	0.5	?	10.9%
COc1ccccc1NC(=O)c1sc(NC(=O)c2ccco2)c(C#N)c1C	-3.2%	-12.3%	3.1	1.2%	10.7%
O=C(NCCCN1CCN(c2ccccc2F)CC1)c1ccc2nc(CCc3ccccc3)oc2c1	-16.2%	?	·	0.8%	·
O=C(O)COc1ccccc1/C=N/Nc1ccc(S(=O)(=O)N2CCOCC2)cc1[N+](=O)[O-]	-11.3%	?	-0.7	2.2%	-6.5%
CCOC(=O)CCCc1c[nH]c2ccccc12	-15.9%	-10.9%	-1.1	10.2%	17.9%
COc1ccc(-c2coc3c(CN4CCCCC4)c(O)c(CN4CCCCC4)c(O)c3c2=O)cc1	-9.5%	?	1.8	9.3%	15.8µM*
COCCNc1ccnc(-c2c(C)noc2C)n1	-17.9%	-12.3%	0.3	-4.5%	24.9%
NC1=NC[C@@H](Cc2ccc(O)cc2)N1CCc1cccc2ccccc12	8.4%	-5.7%	-0.5	-0.4%	89.1µM*
Cc1ccc2c(nc3s/c(=C/c4cccs4)c(=O)n32)c1C	-13.9%	?	-1.4	?	-19.8%
C[C@@H](/C=C\c1cccc(Oc2ccc(F)cc2)c1)N(O)C(N)=O	-23.8%	?	-7.5	3.8%	?
COc1ccc(-c2cc(=O)n(-c3nc4ccccc4[nH]3)[nH]2)cc1	?	31.6µM*	-5.3	-17.4%	2.2%
CCN(CC)C(=N)/C(C#N)=N/Nc1ccc(C)cc1	-23.8%	?	-0.9	4.1%	1.2%
CC1=C([N+](=O)[O-])C(c2cccc(Br)c2)C2=C(N1)c1ccccc1C2=O (centres undefined)	14.1µM*[quencher]	15.8µM*	-5.1	?	?
Cc1cccc(N=C2NC(=O)/C(=C/C=C/c3ccco3)S2)c1C	?	15.8µM*	0.2	?	39.8µM*
CCOC(=O)C1=C(C)NC(=O)NC1c1c(C)nn(-c2ccccc2)c1Cl (centres undefined)	-4.5%	-2.7%	0.2	-9.4%	20µM*
CCOC(=O)CCCc1ccc(/C(C)=N/NC(=S)NC)cc1	-3.5%	·	2.3	-3.4%	4.4%
Cc1cc(Nc2cccc(C(F)(F)F)c2)nc2ccc(NC(=O)c3cccnc3)cc12	8.91µM*[quencher]	-17.4%	·	?	·
SMILES	Tau fluor counter	Tau ThT inhib	Coupling enz	Tau fibril FP	Sfp inh
CC(C)c1ccc(/C=N/N2CCN(c3ccccn3)CC2)cc1	?	12.6µM*	2.4	-6.0%	16.4%
Oc1ccc(N=Nc2ccc3c(c2)OCO3)c2ccccc12	-20.3%	0.891µM*	-3.2	?	15.2%
CSc1nccn1C(=O)c1ccccc1[N+](=O)[O-]	·	·	-21.5	·	39.8µM*
Cc1ccc(CNCc2ccc3c(c2)n(C)c(=O)n3C)cc1	-4.8%	4.3%	·	-12.0%	·
O=[N+]([O-])C(=C1Nc2ccccc2N1)C(Cl)=C(Cl)Cl	-17.6%	?	-2.6	?	89.1µM*
CC[C@H](C)[C@H](NC(=O)[C@H](CCC(=O)O)NC(=O)CNC(=O)[C@H](CCCCN)NC(=O)[C@H](CCC(=O)O)NC(=O)[C@H](CCSC)NC(=O)[C@H](CCSC)NC(=O)[C@H](CCSC)NC(=O)[C@H](CCC(=O)O)NC(=O)CNC(=O)[C@H](CO)NC(=O)[C@H](CO)NC(=O)[C@H](CO)NC(=O)[C@@H](N)CC(N)=O)C(=O)N[C@@H](CCCCN)C(=O)O	·	·	0.1	·	-0.2%
CCc1ccc2[nH]c(=O)c(C(c3nnnn3CCOC)N3CCN(c4ccc(F)cc4)CC3)cc2c1 (centres undefined)	-22.2%	?	-15.9	11.5%	17.8µM*
COC(=O)c1ccc(NC(=O)CSc2ccc(-c3sc(-c4ccccc4)nc3C)nn2)cc1	?	?	·	-21.3%	·
O=c1cnc2cncnc2n1Cc1ccc(F)cc1	·	·	2.5	·	6.9%
COc1ccc(OC)c(N(CC(=O)NCc2ccccc2)S(=O)(=O)c2ccccc2)c1	-12.8%	-3.9%	·	-2.5%	·
O=C(CCc1ccccc1)NNC(=S)NC(=O)c1ccc(Cl)cc1	-8.3%	-19.6%	4.2	1.9%	50.1µM*
COc1cc(NC(=O)CCn2nc(C)c(S(=O)(=O)N3CCCCC3)c2C)cc(OC)c1OC	-8.1%	0.3%	·	10.1%	·
CC1(C)Cc2c(c(N3CCOCC3)nc3sc(C(=O)Nc4cccc(Cl)c4)c(N)c23)CO1	·	·	1.3	·	44.7µM*
CC(=O)Nc1ccc(-c2csc(N/N=C(/C)c3ccccc3)n2)cc1	11.2µM*[quencher]	·	0.7	?	39.8µM*
COc1ccc(C(c2c(O)nc(SC)n(C)c2=O)c2c(O)nc(SC)n(C)c2=O)cc1O	-9.6%	?	7.7	?	50.1µM*
COc1ccc(NC(=O)CSc2nnc(-c3ccccc3)n2Cc2ccco2)c(OC)c1	-8.7%	-13.3%	-2.7	-9.6%	?
COc1ccc(-c2nc(SC)n(C)c(=O)c2C#N)cc1OC	1.6%	-8.9%	-3.3	2.1%	-8.9%
COc1ccc(NC(=O)CSc2nncn3c2cc2oc(C)cc23)cc1OC	-20.6%	?	·	5.9%	·
CCN(C(=O)CSc1nc2n[nH]c(C)c2c(=N)n1-c1ccc(Cl)c(C)c1)c1cccc(C)c1	·	·	-0.5	·	15.6%
COc1ccc(-n2nc(C(=O)Nc3ccc(C(C)=O)cc3)nc2-c2ccccc2)cc1	3.7%	12.7%	·	-6.2%	·
N#C/C(=C\c1cc2ccccc2nc1N1CCOCC1)C(=O)Nc1ccc(N2CCOCC2)cc1	?	14.1µM*	-0.3	-5.6%	17.5%
